Only some compounds are listed: those with a hit (about 2.9% of all), similar ones and a draw of the others.
ATXN2 expr inh – ATXN2 expression inhibition; HEK-293 ATXN2-luciferase reporter, luminescence, 24 h; Potency, µM (top dose mostly 57 µM), without a hit: at the top dose activity change, negative = inhibition, most hits filed as inhibitors; 0.72% of 360,000 active; AID 1745845; further: on the % scale 0 is the no-effect control and ±100 the full control effect; nearly all actives have a fitted effect of over 55% in size
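ATXN2-luciferase reporter cells (luciferase flanked by upstream and downstream ATXN2 gene portions) were treated 24 h at 37 °C with compounds at up to 57 uM. SteadyGlo luminescence gave expression; GF-AFC fluorescence gave viability.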
A549 tox – A549 cytotoxicity, counter-screen for Nrf2 inhibitors; A549 ARE-Fluc cells, CellTiter-Fluor viability, 18-24 h; 0.16% of 390,000 active; AID 504648; Potency, µM (series often up to 46 µM), inactives show at the top dose activity change, negative = cytotoxicity, actives largely listed as inhibitors; further: on the % scale 0 is the no-effect control and ±100 the full control effect
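A549 ARE-Fluc cells in 5% FBS OPTI-MEM, 5000 cells/well, rested 2 h then exposed to compounds in concentration-response for 18-24 h at 37 °C. Viability by CellTiter-Fluor fluorescence (Ex 405/Em 525) after 30 min; luciferase luminescence (BugLite, 15 min, RT) read afterwards.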
Nrf2 block – inhibitors of Nrf2 signaling | A549 ARE-Fluc reporter, luciferase luminescence, 18-24 h | Potency, µM (highest dose often 46 µM), for inactives: at the highest dose activity change, negative = inhibition, hits mostly inhibitors | 2.1% of 360,000 active; further: on the % scale 0 is the no-effect control and ±100 the full control effect; nearly all actives have a fitted effect of over 60% in size
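In this cell-based qHTS, ARE-driven firefly luciferase in A549 cells reports Nrf2 activity; the luminescent signal after BugLite lysis is the measured value, with a prior CellTiter-Fluor read for cell health.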
Nrf2 activator – Nrf2 pathway activation | AREc32 ARE-luciferase reporter (MCF7-derived line), luminescence, 24 h | 0.31% of 410,000 active | AID 624171 | Potency, µM (doses to about 46.1 µM), without a hit: at the highest dose activation, most hits filed as activators; further: % of control where 0% means no effect; nearly all actives have a fitted effect of over 65% in size
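AREc32 cells carrying an ARE-driven firefly luciferase, 1000 cells/well in OPTI-MEM with 5% FBS, dosed after overnight attachment and incubated 24 hr at 37 deg C. Steady-Glo luminescence read after 30 min at RT.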
ATXN viability – cell viability loss in ATXN counter-screen; 0.49% of 400,000 active; Potency, µM (doses to about 56.7 µM), usual class: cytotoxic; S2 cells (HEK-293 line with an ATXN2-luciferase reporter) viability, CellTiter-Fluor protease fluorescence, 24 h; further: nearly all actives have a fitted effect of over 40% in size
Numbers without * were called inactive; i = inactive; ? = inconclusive; . = no result shown. The call rests on the fitted dose curve; in most records, active means well fitted curve in the direction sought with a large enough effect; inconclusive means small, poorly fitted or top-dose-only effect, or another doubt; inactive means no such curve, though single readings can be large; an effect the other way counts as inactive or inconclusive. Potency means the concentration at half of the fitted maximal effect.

SMILES | ATXN2 expr inh | A549 tox | Nrf2 block | Nrf2 activator | ATXN viability
Cc1cccc(NC(=O)CSc2nc(=O)n(Cc3cccnc3)c3c2CCC3)c1 | -15% | 10% | . | 5% | i
Cc1ccc2nc(SCC(=O)NCC3Cc4cc(-c5ncccc5C)ccc4O3)[nH]c2c1 (configuration not stated) | . | . | . | . | i
CC(C)(C)c1ccc(Cn2c(Cc3ccccc3)nc3ccccc32)cc1 | ? | -11% | 23µM* | 4% | ?
COc1cc(=O)n2c(c1C(=O)N(C)Cc1nonc1C)CCN(Cc1cccc3ccccc13)CC2 | . | . | . | . | i
Cc1sc2c(c1C)CN(C(C)(C)C)CN2C(=O)c1ccccc1 | 27% | -1% | ? | 11µM* | i
Cc1cc(NC(=O)c2noc3c2CCCC3)nn1Cc1ccc(Cl)cc1 | -11% | -12% | 23µM* | 4% | ?
COc1ccc(NC(=O)C2CCN(S(=O)(=O)c3ccc4c(c3)NC(=O)C(C)S4)CC2)cc1 (configuration not stated) | -32% | -3% | 23µM* | 1% | i
O=C(c1cccnc1)C1CCCN(Cc2ccc3c(c2)CN(C(=O)c2cn4ccccc4n2)CCO3)C1 (configuration not stated) | . | . | . | . | i
CC[n+]1c(C)sc2c3ccsc3ccc21 | 2% | 1% | 6% | 3% | i
COc1cccc(CN2CCCC(c3nc(C)ncc3-c3ccc(F)cc3)C2)c1OC (configuration not stated) | . | . | . | . | i
COc1ccc(NC(=O)C2CCN(S(=O)(=O)c3ccc(N4CCCC4=O)cc3)CC2)c(OC)c1 | -1% | 8% | 4% | 0% | i
Cc1cccc(-c2nc(CSCC(=O)N3CCN(c4ccccn4)CC3)c(C)o2)c1 | -17% | -9% | 21µM* | 0% | i
Cc1ccc(N(C(C)C(=O)Nc2cc(Cl)ccc2Oc2ccccc2)S(C)(=O)=O)cc1 (configuration not stated) | 2% | 0% | 21µM* | 2% | i
O=C1/C(=C/c2ccccn2)COc2ccccc21 | 14% | 3% | 37% | 19% | i
CCOC(=O)C(=CNc1cccnc1Oc1ccc(C)c2c1CCC2)C(=O)OCC | -22% | -19% | 18µM* | 0% | i
COC(=O)c1cc(CSc2nnc(-c3ccccc3)c(-c3ccccc3)n2)oc1C | -28% | -13% | 21µM* | 2% | i
COc1ccc(CN(C2CC2)S(=O)(=O)c2ccccc2Br)cc1 | -21% | -1% | 16µM* | 0% | i
O=C(NCCc1nnc2n1CCN(Cc1ccsc1)CC2)c1ccc(F)cc1 | . | . | . | . | i
COc1ccc(NC(=O)Cn2nnc(-c3ccccc3NS(=O)(=O)c3ccccc3)n2)cc1 | -34% | -13% | 21µM* | 0% | ?
CCOc1cc(/C=C/c2ccc3cccc([N+](=O)[O-])c3n2)ccc1O | -8% | ? | 23µM* | ? | ?
O=C(Nc1ccccc1)NN(C(=O)CCl)c1ccccc1 | ? | ? | 21µM* | ? | .
COCCCNC(=O)C1CCCN(S(=O)(=O)c2ccc3c(c2)oc(=O)n3C)C1 (configuration not stated) | -3% | 1% | -7% | -1% | ?
CCC(O)(CC)C(=O)NN(C(=O)CCl)c1ccccc1 | -17% | -4% | ? | ? | ?
O=C(NCC1Cc2cc(F)cc(-c3cnccn3)c2O1)c1cccc(Cl)c1 (configuration not stated) | . | . | . | . | i
CN(Cc1ccc(F)cc1)C(=O)c1cccc(S(=O)(=O)N2CCN(c3ccccc3)CC2)c1 | -22% | -12% | 23µM* | 2% | i
Cc1cc(=O)[nH]c(N/N=C/c2ccccc2C(F)(F)F)n1 | 1% | -2% | 13% | 3% | i
COc1cccc(CNC(=O)Cn2c(=O)ccc3cc(S(=O)(=O)N4CCCC4)ccc32)c1 | 4% | 8% | . | 0% | i
Cc1cc(C)cc(NC(=O)Cn2c(C)cc(C)c(C#N)c2=O)c1 | . | 1% | . | 6% | .
N=c1c2c(ncn1Cc1ccco1)Oc1ccc3ccccc3c1C2c1ccccc1 (configuration not stated) | 22µM* | ? | ? | 4% | .
